Compound activity from PubChem.
Rab9 prom act: activators of Rab9 promoter; Huh7 Rab9 promoter-luciferase reporter, luminescence, 24 h; Potency, µM (titrated, usually from 9.22 µM), for the others: at the top dose activation, negative = inhibition, most hits filed as activators; AID 485297; actives 2.8% (n = 320,000); further: % of control where 0% means no effect; nearly all actives have a fitted effect of over 60% in size
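Cell-based reporter: Huh7 stable for Rab9 promoter-driven luciferase, plated in reduced-serum medium with 10% FBS at 1500 cells/well, compound-treated 24 h at 37 °C, luminescence read after 10 min reagent.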
SMN2 splice enh: enhancers of SMN2 splice variant expression. HEK293 SMN2-luciferase splicing reporter, luminescence, 30-36 h. Potency, µM (doses to about 46.1 µM), for inactives: top-dose activity change, positive = activation, actives largely listed as activators. actives 2.8% (n = 210,000); further: % of control where 0% means no effect; nearly all actives have a fitted effect of over 55% in size
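HEK293 cells carry an SMN2 minigene-luciferase reporter in which exon 7 inclusion puts luciferase in frame. Cells were seeded at 2000 cells/well, attached for 10-12 hours, then exposed to compounds for 30-36 hours at 37C before ONE-Glo luminescence.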
FLuc modulator: firefly luciferase modulation, counter-screen for miR-21 project; P08659; actives 6.9% (n = 360,000); Potency, µM (highest dose often 57.5 µM), for inactives: at the top dose activity change, negative = inhibition, most hits filed as inhibitors; purified FLuc, Km substrates, luminescence inhibition;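 further: plate controls were vehicle for no effect and reference inhibitor for full effect; nearly all actives have a fitted effect of over 55% in size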
Target sequence (P08659 whole entry, looked up): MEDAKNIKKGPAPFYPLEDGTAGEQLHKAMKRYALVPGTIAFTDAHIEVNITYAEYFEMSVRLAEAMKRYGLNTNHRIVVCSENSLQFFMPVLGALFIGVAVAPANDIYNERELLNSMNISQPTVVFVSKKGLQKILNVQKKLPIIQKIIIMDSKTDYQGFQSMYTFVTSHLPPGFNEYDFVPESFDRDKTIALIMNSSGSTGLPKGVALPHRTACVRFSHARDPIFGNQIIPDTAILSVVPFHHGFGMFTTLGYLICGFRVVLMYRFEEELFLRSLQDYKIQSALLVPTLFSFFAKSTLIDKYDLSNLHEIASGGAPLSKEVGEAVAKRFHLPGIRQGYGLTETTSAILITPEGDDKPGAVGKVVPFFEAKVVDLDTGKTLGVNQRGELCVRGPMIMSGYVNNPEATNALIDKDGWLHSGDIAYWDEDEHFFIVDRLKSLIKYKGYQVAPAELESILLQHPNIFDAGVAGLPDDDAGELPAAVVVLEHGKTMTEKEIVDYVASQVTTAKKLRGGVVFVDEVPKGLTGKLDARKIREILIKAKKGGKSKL
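Purified P. pyralis luciferase, 10 nM final, with Km-level 10 uM D-luciferin and 10 uM ATP in 50 mM Tris acetate pH 7.5, 10 mM Mg acetate, 0.01% Tween-20, 0.05% BSA; 6-point qHTS titration about 60 µM downward; luminescence read.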
ELG1 genotox: induces genotoxicity in HEK293T cells with luciferase-tagged ELG1. HEK293T ELG1-luciferase reporter, luminescence, 16 h. actives 1.3% (n = 330,000). AID 504466. Potency, µM (highest dose often 46 µM), for inactives: at the highest dose activity change, positive = activation, usual class: activators; further: % of control where 0% means no effect; nearly all actives have a fitted effect of over 60% in size
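HEK293T cells expressing luciferase-tagged ELG1 were treated with compound or DMSO for 16 hr at 37°C. Luciferase activity was then read after 30 min with ONE-Glo at room temperature; rising signal flags genetic stress.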
NPC1 prom act: NPC1 promoter activation; Huh7 NPC1 promoter luciferase reporter, 24 h; Potency, µM (doses to about 9.22 µM), without a hit: at the highest dose activation, usual class: activators; actives 2.4% (n = 320,000); AID 485313; further: % of control where 0% means no effect; nearly all actives have a fitted effect of over 60% in size
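Huh7 cells stably carrying NPC1 promoter–luciferase, plated in Opti-MEM with 10% FBS for 2 h, were exposed to compound in DMSO for 24 h at 37 °C; luciferase reagent was added for 10 min and luminescence read.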
ELG1 repair inh: blocks ELG1-dependent DNA repair in HEK293T cells. HEK293T ELG1-luciferase reporter, luminescence, 16 h; DNA damage induced by 5-fluorouridine. Potency, µM (doses to about 46.1 µM), inactives show top-dose activity change, negative = inhibition, most hits filed as inhibitors. actives 2.3% (n = 330,000). AID 504467; further: on the % scale 0 is the no-effect control and ±100 the full control effect; nearly all actives have a fitted effect of over 55% in size
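Step one: seed 2,000 cells per well. Step two: pin-transfer compound or DMSO alongside 5-fluorouridine. Step three: incubate 16 hr, 37 °C, 5% CO2. Step four: add ONE-Glo, wait 30 min, read luminescence.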
An asterisk follows results filed as active; u = inconclusive; x = no result given; [ ] = another dose, or the depositor's remark. Sampled rows, rich in hits. Any-hit rate of the full collection: about 9.4%. The call rests on the fitted dose curve; in most records, active means well fitted curve in the direction sought with a large enough effect; inconclusive means small, poorly fitted or top-dose-only effect, or another doubt; inactive means no such curve, though single readings can be large; an effect the other way counts as inactive or inconclusive. Potency means the concentration at half of the fitted maximal effect.

SMILES	Rab9 prom act	SMN2 splice enh	FLuc modulator	ELG1 genotox	NPC1 prom act	ELG1 repair inh
O=C(NCc1ccccc1)c1cc(-c2ccncc2)nc2ccccc12	5%	x	-18%	-8%	0%	0%
Cc1sc2c(c1C)c(=O)n(-c1ccccc1)c(=O)n2CC(=O)c1ccc(Cl)cc1	x	-6%	-6%	x	x	x
O=C(Nc1ccc(F)c(Cl)c1)Nc1c[nH]c(=O)[nH]c1=O	x	x	-4%	x	x	x
O=C1c2ccccc2-c2ccc(N=[N+]([O-])c3ccc4c(c3)C(=O)c3ccccc3-4)cc21	x	-7%[9.22 µM]	x	x	x	x
COc1ccc(/C=N/N=C(\N)c2nonc2N)cc1OC	u	109%	u	0%	u	u
Cc1cccc(-c2nnc(SCc3ccccc3)o2)c1	u	u	11µM*	u	u	u
CC1CN(c2ccc(Cl)cc2)c2nc3c(c(=O)n(CC(=O)O)c(=O)n3C)n2C1 (stereo not drawn)	x	-3%	3%	x	x	x
CC(=O)N1c2ccc(S(=O)(=O)NCC3CCC(C(=O)Nc4cccc(F)c4)CC3)cc2CC1C (stereo not drawn)	x	x	-14%	x	x	x
COc1cc2c(cc1NC(=O)C(C)Sc1ccc(NC(C)=O)cc1)oc1ccccc12 (stereo not drawn)	-2%	-25%	u	-8%	16%	16µM*
Cc1nn(Cc2ccccc2Cl)c(Cl)c1C(=O)NCCc1ccccc1	1.6µM*	11µM*	3.8µM*	u	4µM*	u
COc1ccc(CC(=O)N2CCC(Nc3nc4ccccc4n3Cc3ccc(F)cc3)CC2)cc1	-5%	-3%	5%	-10%	-3%	21µM*
COc1cccc(/C=N/c2nc3ccccc3[nH]2)c1O	-1%	x	19µM*	11%	-3%	10%
O=C(O)[C@@H]1[C@H](C(=O)O)[C@H]2C(=O)C=C[C@H]1N2Cc1ccccc1	x	-12%[9.22 µM]	x	x	x	x
COc1cc(/C=C/C(=O)OCC(=O)Nc2ccc(NC(C)=O)cc2)cc(S(=O)(=O)N2CCc3ccccc32)c1OC	2%	10%	u	-5%	-1%	21µM*
COc1ccc(C2=C(C)C(N3CCC(C(=O)Nc4ccccc4F)CC3)=NS2(=O)=O)cc1	x	x	-2%	x	x	x
Cc1cccc(Cn2c(CN3CCC(C(=O)NCCc4ccccc4)CC3)cc3ccccc32)c1	x	x	-2%	x	x	x
Nc1c(-c2ccccc2)cnc2ncnn12	-7%	-2%	1%	2%	0%	12%
O=C(NCc1ccco1)c1ccc2c(c1)C(=O)N(Cc1ccccc1)C2=O	-7%	2%	-4%	0%	1%	1%
COc1ccc(-n2ccn(Cc3ccccc3C)c(=O)c2=O)cc1	x	x	-3%	x	x	x
Cc1ccc(CN2COc3c(Cl)cc4c(-c5ccccc5)cc(=O)oc4c3C2)cc1	x	2%	-3%	x	x	x
CC[C@H](CN(C)C)C(=O)c1ccco1	x	-9%[9.22 µM]	x	x	x	x
Cc1cc(NC(=O)C(=O)c2c(C)[nH]c3ccccc23)no1	-11%	-22%	5%	u	-3%	20%
O=C(NCc1ccc(F)cc1)C1CCN(S(=O)(=O)c2ccc3c(c2)CCCN3C(=O)C2CCC2)CC1	x	x	-10%	x	x	x
CCCN(CCC)C(=O)c1c[nH]c2ccc(S(=O)(=O)N(C)c3ccc(Cl)cc3)cc2c1=O	x	x	-2%	x	x	x
COc1ccccc1-c1nnc(NC(=O)CSc2nncn2C)s1	u	11µM*	0.76µM*	6%	u	u
SMILES	Rab9 prom act	SMN2 splice enh	FLuc modulator	ELG1 genotox	NPC1 prom act	ELG1 repair inh
O=C(O)c1ccccc1C(=O)Nc1ccc(Br)c(C(F)(F)F)c1	0%	x	19µM*	1%	-4%	u
CCc1noc(C)c1C(=O)N(C)CC(=O)Nc1ccc(F)c(F)c1F	0%	x	3%	-4%	4%	u
COc1ccc(NS(=O)(=O)c2cc(Br)cc3c2N(C(=O)C2CC2)CC3)cc1OC	x	x	-8%	x	x	x
Cc1[nH]n(-c2ccc(F)cc2)c(=O)c1/C=N/c1sc2c(c1C#N)CCCC2	0%	-22%	13µM*	-5%	1%	1%
CCOC(=O)c1ccc(NC(=O)N(CC)CC)cc1	2.5µM*	11µM*	19µM*	16µM*	u	u
Cc1ccc(C(=O)CSc2nnc(C3CC3)n2C2CC2)s1	u	x	19µM*	u	u	u
c1ccc([C@H]2CN3C(=N2)Sc2ccccc23)cc1	2%	x	0.48µM*	u	u	u
O=[N+]([O-])c1ccc(Nc2ccc(F)cc2)nc1	-3%	-6%	2%	3%	0%	u
COc1ccc(/C(N)=N/OC(=O)C2CCCCC2)cc1OC	u	x	u	-1%	u	u
C/C(=N\NC(=O)c1ccco1)c1ccc(-c2ccccc2)cc1	3.5µM*	x	2.4µM*	9.2µM*	3.2µM*	u
COc1cccc(NC(=O)N(Cc2cc3cc(C)cc(C)c3[nH]c2=O)CC2COCCO2)c1 (stereo not drawn)	3%	-11%	-20%	-3%	-2%	7.3µM*
CSc1cccc(NC(=O)COc2ccccc2)c1	1%	5%	17µM*	4%	11%	u
CN(CC(=O)Nc1ccc(F)cc1)C(=O)C1CCN(S(=O)(=O)c2ccc3c(c2)OCCO3)CC1	-3%	x	2%	2%	-4%	-14%
COc1cc(C)ccc1OCc1cc(C(=O)N2CCC(c3ccc(F)cc3)C2)no1 (stereo not drawn)	2.2µM*	x	7.6µM*	u	2.2µM*	u
CCOC(=O)Cc1csc(/N=C/c2c(O)n(-c3ccccc3C(F)(F)F)c(=O)c3ccccc23)n1	-2%	-10%	11µM*	-6%	-2%	13µM*
C=CCC[C@@H](Cc1ccc(F)cc1)C(=O)OC[C@H](Cc1c[nH]c2ccccc12)NC(=O)[C@H](CC=C)CC(=O)N(CCO)Cc1ccccc1	x	x	x	-13%	x	18µM*
COc1cccc(/C=C2\SC(=S)N(CC(=O)N(C)C3CCS(=O)(=O)C3)C2=O)c1 (stereo not drawn)	-2%	x	11µM*	5%	-1%	0%
CCN(CC)S(=O)(=O)c1ccc(C(=O)Nc2cccc(C)c2)cc1	-2%	18%	u	5%	3%	u
Cc1cccc(CSc2ccc(-c3ccco3)nn2)c1	u	u	12µM*	u	u	u
NC(=S)N/N=C1\CCOc2ccc(Cl)cc21	-9%	x	-1%	-6%	1%	21µM*
Cc1ncc(CC(=O)n2cc(C(=O)c3cc(F)ccc3O)cn2)s1	0%	-5%	-14%	-2%	-1%	-7%
O=C(CSc1nc2ccc(NC(=O)C3CCCCC3)cc2s1)NCC1CCCO1 (stereo not drawn)	18%	-9%	17µM*	-2%	13%	13µM*
O=C(Nc1ccc(N2CCN(C(=O)c3ccc(Cl)cc3)CC2)cc1)c1ccc2c(c1)OCCO2	-28%	-65%	u	-29%	-23%	4.1µM*
C=C(CCC(=O)c1ccccc1)C(=O)c1ccccc1	-8%	-20%	17µM*	-16%	-4%	-30%
